# ± gives the standard deviation of the averaged measurements. The full ranking holds about 33,000 sequences; the median of “E-score (dimensionless, -0.5 to 0.5)” is about -0.049, and the highest 2% start at about 0.37. This is one part of a sample in which the highest values are shown more often than they occur.
# Test system: T1, PmTbr T-box DNA-binding domain (GST fusion)
# T1 sequence: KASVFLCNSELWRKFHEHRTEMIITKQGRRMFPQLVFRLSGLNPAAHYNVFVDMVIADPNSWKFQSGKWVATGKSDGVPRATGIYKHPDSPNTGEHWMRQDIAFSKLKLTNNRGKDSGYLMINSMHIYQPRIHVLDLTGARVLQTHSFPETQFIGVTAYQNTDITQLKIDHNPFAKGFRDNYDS
# Assay: PBM E-score of 8-mer (E-score (dimensionless, -0.5 to 0.5)); Tbr is Tbrain of the sea star Patiria miniata (Pm) or the sea urchin Strongylocentrotus purpuratus (Sp); higher = stronger binding preference
# Settings: the construct has about 5 more residues each side
# Procedure: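 Universal protein-binding microarray (Agilent AMADID 016060, 60-bp probes with a 35-bp variable region) incubated with 200 nM GST-fused Patiria miniata Tbr T-box DNA-binding domain (residues 272-466) in PBS pH 7.5. Scored for every ungapped 8-mer (given with its reverse complement) by the Universal PBM Analysis Suite as E-score (modified Wilcoxon-Mann-Whitney enrichment, range -0.5 to 0.5; >0.45 counts as bound) and Z-score of median probe intensity. Two replicate arrays (datasets 1 and 2).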
# 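Further: 200 nM protein in PBS on universal arrays averaged over duplicate arrays.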
row,Sequence,PBM E-score of 8-mer
1,TCTGAGAA,-0.135 ± 0.0068
2,CGCACAGA,-0.108 ± 0.087
3,AACCTGCG,0.0979 ± 0.006
4,AGCTGTTG,0.2441 ± 0.0021
5,CCAACACG,0.274 ± 0.0077
6,ATTGACAA,0.304 ± 0.043
7,ACACCCCT,0.4 ± 0.027
8,AGGTGACA,0.4826 ± 0.00079
9,GAATGGGA,-0.214 ± 0.011
10,CGGTGCTA,0.321 ± 0.0088
11,ACCAGGTA,-0.0585 ± 0.034
12,GGTGAAAA,0.2007 ± 0.0014
13,CATTGCCG,0.0765 ± 0.039
14,GCCAAGCA,-0.0191 ± 0.018
15,CCACCCCC,0.00912 ± 0.024
16,TGTGTTAA,0.365 ± 0.029
17,CGAGGTAC,-0.1003 ± 0.00044
18,CAGGTGAC,0.4485 ± 0.0027
19,AATGTCGG,-0.0392 ± 0.026
20,CATCGCAG,0.0526 ± 0.063
21,GGGTGACC,-0.0479 ± 0.082
22,AATGTTCC,-0.191 ± 0.0029

row,Sequence,PBM E-score of 8-mer
1,CTAACACA,0.374 ± 0.035
2,ACGAAACG,0.16 ± 0.01
3,CCTTCACG,0.213 ± 0.0063
4,CCGTGTCA,0.236 ± 0.0063
5,CTTGCTCA,0.0359 ± 0.0032
6,ACTAACAG,0.216 ± 0.045
7,CAAGTGTC,0.38 ± 0.031
8,CGAGGTGC,0.457 ± 0.01
9,AAACACCA,0.268 ± 0.0077
10,ACTGTCAA,0.162 ± 0.028
11,AATATAAA,-0.136 ± 0.075
12,AGAGTGTA,0.0538 ± 0.058
13,TAGTGAAA,0.144 ± 0.048
14,AATCTCAC,0.382 ± 0.0088
15,AGGTTGTG,0.16 ± 0.052
16,ATGTCAAC,0.171 ± 0.006
17,AGACACAT,0.184 ± 0.0023
18,GCCACTTA,0.232 ± 0.021
19,AGAGCATC,-0.226 ± 0.1
20,CGAGATCC,0.0268 ± 0.01
21,CATCTGCC,-0.176 ± 0.007
22,CCATTAAA,-0.239 ± 0.0035

row,Sequence,PBM E-score of 8-mer
1,GCGCAGGA,-0.0924 ± 0.067
2,CCACCACG,-0.00839 ± 0.13
3,ACGTTCAC,0.227 ± 0.06
4,GACACGTC,0.373 ± 0.021
5,ATGACAAC,0.241 ± 0.054
6,AAACCTAA,-0.0751 ± 0.036
7,AGCGAATA,0.0489 ± 0.053
8,ATTAAGTC,-0.233 ± 0.059
9,AAGGACTT,-0.228 ± 0.067
10,GACCTACA,-0.125 ± 0.019
11,CACCTCCA,0.423 ± 0.0067
12,GCTTCACC,0.0106 ± 0.012
13,ACTTCGAC,0.14 ± 0.024
14,GCGACACA,0.302 ± 0.022
15,TACTGACA,0.1838 ± 0.00074
16,ACCACCTA,0.205 ± 0.0085
17,AGCACCCG,0.252 ± 0.061
18,ATCGCGCC,0.368 ± 0.016
19,GCTGTGAC,0.208 ± 0.037
20,AACACATA,0.373 ± 0.0082
21,AATGTCAG,0.0135 ± 0.012
22,AGGTGAAA,0.347 ± 0.022

row,Sequence,PBM E-score of 8-mer
1,CTGTGAAC,0.356 ± 0.0043
2,AATCGCAC,0.381 ± 0.0051
3,GGCACCTA,0.412 ± 0.006
4,CAGGTGGC,0.364 ± 0.018
5,ATCCATTG,-0.235 ± 0.089
6,CGACCAAC,0.00547 ± 0.043
7,CGCGTGAA,0.398 ± 0.033
8,GTAACACA,0.3374 ± 0.0018
9,CACCTAGC,0.418 ± 0.0047
10,GAAGTTAA,0.0494 ± 0.064
11,GATAACGC,0.246 ± 0.0034
12,CGCTCACC,0.0475 ± 0.083
13,AGGATCAT,-0.151 ± 0.0099
14,CAACCGAG,0.0284 ± 0.0078
15,CTCTTTTA,0.105 ± 0.092
16,AACACTTG,0.408 ± 0.0044
17,GTGTCGGA,0.394 ± 0.015
18,AAGTTGGA,-0.0116 ± 0.045
19,AAAGACCG,-0.149 ± 0.032
20,GAACACTC,0.0811 ± 0.024
21,CCACCACC,0.107 ± 0.044
22,GAGCTTCA,-0.137 ± 0.0098

# — the supplement of paper PMC4166925
